Only some compounds are listed: those with a hit (about 27% of all), similar ones and a draw of the others.
sEH inh: soluble epoxide hydrolase (human) inhibition. P34913. recombinant human sEH enzymatic activity assay. inhibition, % at 2 µM. 0.34% of 91,000 active. AID 707; in the data active means inhibition above about 80%
CYP2C9 activ: increases human cytochrome P450 2C9 activity; AID 1024; activation factor at 5 µM; P11712; 1.4% of 96,000 active; recombinant CYP2C9, luciferin-H conversion, luminescence; active compounds read high; factor 1 = untreated enzyme, 0 = blocked;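 active means activation factor of 2 or more for CYP2C9 at a 5 µM dose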;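 further: 0 = sulfaphenazole-blocked wells and 1 = vehicle-only wells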
CYP2C9 inh: human CYP2C9 inhibition. P11712. CYP2C9 Supersomes, luciferin-H conversion, luminescence. inhibition, % at 5 µM. 20% of 96,000 active;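 active means blocking of liver enzyme CYP2C9 beyond about 50% at 5 µM, limit read from the data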
sEH act: activators of human soluble epoxide hydrolase; P34913; purified human sEH enzymatic activity, activator screen; activation, % at 2 µM; 0.04% of 91,000 active; AID 717; in the data active means activation above about 37%
CYP2C19 act: cytochrome P450 2C19 (human) activation | 96,000 tested, under 10 active | activation factor at 5 µM | P33261 | recombinant CYP2C19, luciferin-H EGE luminescence; active compounds read high; 0 = fully inhibited enzyme, 1 = untreated enzyme;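 active means activation factor of at least 2 at 5 µM in the primary screen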;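 further: 0 = wells with 2.5 mM tranylcypromine and 1 = vehicle-only wells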
CYP2C19 inhib: human CYP2C19 inhibition; CYP2C19 Supersomes, luciferin-H EGE luminescence, 30 min; AID 778; 21% of 96,000 active; inhibition, % at 5 µM; P33261;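 active means CYP2C19 inhibition above a set limit at 5 µM in the primary screen, cut at about 50% in these data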;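 further: plate controls were negative control wells for no effect and 2.5 mM tranylcypromine positive control for full effect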
Active calls of the source: *; . = no result shown.

SMILES	sEH inh	CYP2C9 activ	CYP2C9 inh	sEH act	CYP2C19 act	CYP2C19 inhib
NC(=O)CN1CCOCCN(CC(N)=O)CCOCC1	.	1	-1	.	1.1	-6
O=C(O)c1ccc(OC2CSC2)cc1	3	0.9	8	-4	1	2
COC(=O)c1ccc(C)c(N(CCO)CCO)c1	.	1	1	.	0.7	26
CCOC(=O)C1=C(C)N=c2s/c(=C\c3ccc(OC(C)=O)c(OCC)c3)c(=O)n2C1/C=C/c1ccccc1 (stereo unspecified)	3	0.3	72*	0	0.6	39
CCOC(=O)N1CCN(c2nc(-c3ccco3)cc(C(F)(F)F)n2)CC1	.	0.2	75*	.	0.6	42
Cc1cc(S(=O)(=O)N(Cc2ccc(C(C)C)cc2)CC2CCCO2)ccc1-n1cnnn1 (stereo unspecified)	3	0.5	53*	-8	0.6	44
COc1cc(C2C(C#N)=C(N)OC3=C2C(=O)CCC3)c([N+](=O)[O-])cc1OC (stereo unspecified)	0	1	0	0	1.1	-12
CCOC(=O)C1C(=O)CC(=O)CC1CC(C)SCC (stereo unspecified)	12	1.1	-10	-11	0.9	6
CCC(c1nc2ccccc2c(=O)n1CCN1CCOCC1)N1C(=O)c2ccccc2C1=O (stereo unspecified)	-5	0.7	29	4	1	3
CCCn1nc(CC(=O)OCC)c2ccccc2c1=O	0	0.8	23	2	0.8	17
O=C(CSc1nnc(Cc2ccccc2)n1-c1ccc(Cl)cc1)N1CCOCC1	-1	1	1	5	0.9	8
N#CCSc1nnc(COc2cccc3ccccc23)n1-c1ccccc1	8	0	96*	-8	0.1	91*
Cc1cc(C)nc(SCC(=O)Nc2ccc(S(=O)(=O)N3CCCCC3)cc2)n1	47	0.2	75*	-48	0.5	49
CON(C)c1nc(NCC(C)C)nc(OCC#N)n1	-2	1	0	2	1	-2
O=C(CC1(O)C(=O)N(Cc2ccccc2)c2ccccc21)c1ccncc1 (stereo unspecified)	-4	0.3	66*	4	0	96*
CC1=C(C)C(=O)NC(Nc2nc(C)c3cc(C)cc(C)c3n2)N1 (stereo unspecified)	1	.	.	2	.	.
O=C(C(=O)N1CCCc2ccccc21)c1c[nH]c2ccccc12	-4	1.5	-47	6	0.3	67*
COc1ccc(CCNC(=O)Cn2c(=O)cnc3ccccc32)cc1	4	0.9	7	-1	0.6	39
NC(=O)CSc1nnc(-c2ccc(O)cc2)n1Cc1ccco1	1	.	.	1	.	.
CCN(c1ccccc1)S(=O)(=O)c1ccc(NC(=S)NC(=O)c2cccs2)cc1	43	0.2	77*	-43	0.7	32
O=C(Nc1ccccc1Cl)c1cccc(NS(=O)(=O)c2ccccc2)c1	4	0.2	75*	-2	0.1	89*
CCN(CC)C(=O)CC(c1ccc(F)cc1)c1ccco1 (stereo unspecified)	-6	0.7	31	10	0.4	62*
CCOc1ccccc1NC(=O)c1ccc(S(=O)(=O)N(C)C)cc1	27	0.6	36	-26	0.7	28
CCS(=O)(=O)Nc1cccc(C2=NN(S(=O)(=O)c3ccccc3)C(c3cccs3)C2)c1 (stereo unspecified)	3	0.3	67*	2	0.5	50*
Cc1cc(Nc2ccccc2)n(C(=O)c2ccc(Cl)cc2)n1	2	.	.	2	.	.
CC(C)NC(=O)CCCOc1ccc(Cl)cc1Cl	5	0.8	25	-8	0.4	59*
CNC(=O)CN(c1ccc2c(c1)OCCO2)S(C)(=O)=O	-3	1.3	-33	5	1.1	-6
N#CC1=C2SCCN2C(=O)C(C#N)C12CCCCC2 (stereo unspecified)	4	0.6	36	-5	0.5	45
c1ccc(-c2nnn(C34CC5CC(CC(C5)C3)C4)n2)cc1	-6	0.8	20	7	1	2
CCOC(=O)C1=C(C)N(C)C(=O)NC1c1ccccc1OC (stereo unspecified)	-8	0.9	14	6	0.7	28

Screens as filed in PubChem.
